Data as given in the supplement of paper PMC7866885, “A novel bicyclic 2,4-diaminopyrimidine inhibitor of Streptococcus suis dihydrofolate reductase” (PeerJ, 2021).
± gives the standard deviation.

Key:
Streptococcus suis HE06 = test: percent growth relative to DMSO control; higher = less growth inhibition; settings: 10 µM; incubation time 18 h
Procedure: (§1)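 CLSI broth microdilution: 5x10^4 CFU of Streptococcus suis (strain P1/7 or HE06) incubated with 10 µM Pathogen Box compound in cation-adjusted Mueller Hinton broth, 37 °C, 5% CO2, 18 h. Growth read as OD600 and expressed as percent of the DMSO-treated control (100%); mean ± SD of three independent experiments.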

Streptococcus suis P1/7 = test: as above; settings: 10 µM; incubation time 18 h
Procedure: as §1

Structure (SMILES) | percent growth (Streptococcus suis HE06) [%] | percent growth (Streptococcus suis P1/7) [%]
COc1ccc(-c2nn(C(C)C)c3ncnc(N)c23)cc1OC | 112 ± 26 | 121 ± 74
O=C(Nc1ccccc1-c1nc2c(C(=O)O)cccc2o1)c1ccccc1 | 68.4 ± 14 | 68.3 ± 5.7
COc1cccc(OC)c1C(=O)Nc1ccc(Cl)c(-c2nc3ccccc3s2)c1 | 98.9 ± 8.3 | 119 ± 45
O=C(c1ccc(NCCO)cc1)C1C[C@H]1c1ccc(Cl)cc1 (stereo partly specified) | 147 ± 53 | 67 ± 24
O=C(CN1CCOCC1)Nc1ccc2ncnc(Nc3ccc(OCc4cccc(F)c4)c(Cl)c3)c2c1 | 53.5 ± 39 | 63 ± 18
CN1CCC(NCc2cccc(-c3ccc(S(=O)(=O)NCc4ccccc4)cc3)c2)CC1 | 94.9 ± 28 | 70.3 ± 11
Nc1nc(N)c2c3c(sc2n1)CN(Cc1ccccc1)CC3 | 94.5 ± 3.1 | 87.8 ± 9.9
C[C@H](C(N)=O)N1CCCC[C@H]1c1ccc(OCc2cccc(F)c2)cc1 | 85.5 ± 23 | 63.4 ± 26
O=C(Nc1ccnc(-c2cccnc2)n1)c1cc(C(F)(F)F)cc(C(F)(F)F)c1 | 78.2 ± 14 | 123 ± 50
Cc1cc(NCCc2ccccc2)nc(NC(=N)Nc2ccc(Cl)cc2)n1 | 148 ± 68 | 74.4 ± 13
Cc1ccc(S(=O)(=O)n2cc(-c3ccnc(N)c3)c3cc(Br)cnc32)cc1 | 95.2 ± 32 | 61.5 ± 15
O=C(NCCN1CCCC1)c1cc(NCCN2CCOCC2)nc2ccc(Cl)cc12 | 95.2 ± 4.7 | 83.1 ± 11
N=C(N)c1ccc(-c2cc(-c3ccccc3)on2)cc1 | 85.2 ± 3 | 106 ± 55
Cc1ccc2c(c1C)NC(=O)C21NN=C(c2ccccc2)S1 (stereo unspecified) | 0.434 ± 0.78 | 0.432 ± 0.48
CC(=O)N1CCc2cc3nc(C)cc(C)c3cc21 | 88.4 ± 9.8 | 91.7 ± 27
CNc1cc(C)nc(C2CN(C(=O)c3n[nH]c4ccccc34)CCO2)c1 (stereo unspecified) | 89.6 ± 5.4 | 105 ± 50
CCN(CC)CCCN1CCN(C(=O)c2cccc(-c3noc(C(F)(F)F)n3)c2)CC1 | 90.3 ± 14 | 138 ± 110
O=C(Nc1nc(-c2ccccn2)cs1)c1cncn1-c1ccccc1 | 13.4 ± 19 | 5.15 ± 6.6
CC(C)=CCC/C(C)=C\CNCCNC1C2CC3CC(C2)CC1C3 (stereo unspecified) | 0.0687 ± 0.12 | -0.0282 ± 0.049

Structure (SMILES) | percent growth (Streptococcus suis HE06) [%] | percent growth (Streptococcus suis P1/7) [%]
N=C(N)Nc1ccc(-c2ccc(-c3ccc(NC(=N)N)cc3Cl)o2)c(Cl)c1 | 22.2 ± 37 | 23.2 ± 34
CCCCCCCCCCCCCCCCOP(=O)([O-])OCC[N+](C)(C)C | 117 ± 7.1 | 112 ± 40
CN1CCC(c2cc(-c3ccncc3)c(-c3ccc(F)cc3)[nH]2)CC1 | 101 ± 13 | 165 ± 140
COc1ccc(-c2nc(-c3cccc(NC(=O)Cc4ccc(F)cc4)c3)no2)cc1OC | 83 ± 3.5 | 102 ± 57
Cc1cnc(CCNC(=O)c2cc(-c3ccc(Cl)cc3)cs2)[nH]1 | 80.7 ± 6.9 | 77.5 ± 18
CCOc1ccc(-c2nc(NC(=O)CS(=O)(=O)c3ccccc3)sc2C)cc1 | 76.9 ± 15 | 153 ± 100
CCc1c(C)nc(-n2nc(C)cc2NC(=O)c2ccccc2SC)[nH]c1=O | 0.0799 ± 0.092 | 1.97 ± 3.8
Cc1nc(-c2ccccn2)nc(N2CCC(Cc3ccccc3)C2)c1Cl (stereo unspecified) | 0.933 ± 1.6 | -0.158 ± 0.27
COc1cccc(OCC(=O)c2ccc(Br)cc2)c1 | 57.7 ± 50 | 81.9 ± 9.6
CC1CC1C(=O)NC1CCN(CC2(c3ccccc3)CCCCC2)CC1 (stereo unspecified) | 76.8 ± 15 | 71.1 ± 43
c1cc(C2=NCCN2)cc(-c2cc(-c3ccc(C4=NCCN4)cc3)no2)c1 | 103 ± 19 | 88.8 ± 25
COC(=O)Nc1nc2cc(C(=O)c3ccccc3)ccc2[nH]1 | 86 ± 8.2 | 74.9 ± 28
CCc1ccccc1-n1c(C)cn2c3c(=O)n(C(C(=O)OC)C(C)C)c(=O)n(C)c3nc12 (stereo unspecified) | 109 ± 4.8 | 101 ± 14
Nc1nc2ccc(-c3cncc(Oc4ccc(F)cc4)c3)cc2[nH]1 | 91.8 ± 11 | 111 ± 67
C[C@H]1COc2c(N3CCN(C)CC3)c(F)cc3c(=O)c(C(=O)O)cn1c23 | 1.93 ± 0.63 | 1.55 ± 1.7
CCCS(=O)(=O)N1CCC(CO)(Cc2ccccc2C(F)(F)F)CC1 | 99.2 ± 19 | 82.4 ± 27
C[C@H]1c2cccc(O)c2C(=O)C2=C(O)[C@]3(O)C(=O)C(C(N)=O)=C(O)[C@@H](N(C)C)[C@@H]3[C@@H](O)[C@@H]21 | 10.4 ± 18 | 1.89 ± 3.3
Cc1ccc(-c2nc(CN(Cc3ccccn3)C(C)C)cs2)o1 | 25.7 ± 44 | 19.4 ± 34
CCc1nc2ccccc2n1CC(O)COc1cc(C)ccc1Cl (stereo unspecified) | 65.7 ± 22 | 103 ± 41
